About 83,000 compounds went through this panel and 20% of them were active in at least one assay; those are over-represented in the sample as a whole.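 Note: values are percent growth. 100 is the growth of untreated cells, values between 100 and 0 indicate rising inhibition; between -100 and 0 indicates cell death.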 Activity calls are given as the source filed them. How the source made its calls: active means growth percent below 10; inactive means the rest.
Test system: SF-539 CNS
Test: NCI-60 one-dose screen, 48 h (100 = growth as untreated, 0 = no growth, -100 = all killed)
Details: 10 µM unless noted

Q: How did the growth turn out when `c1csc(C2=NN3C(C2)c2ccccc2OC3c2ccncc2)c1` (stereo not drawn) was run?
A: Its growth is 96.7% (inactive).

Q: `CC1=CC(C)(C)Nc2ccc(Cc3ccc4c(c3)C(C)=CC(C)(C)N4)cc21` was tested. Which growth did it give?
A: Its growth is 96.6% (inactive).

Q: `CCCCn1c(-c2ccc(C(=O)O/N=C(\N)c3ccc4ccccc4c3)cc2)nc(-c2ccccc2)c1-c1ccccc1` was tested. Which growth did it give?
A: The growth was 81.3% (inactive).

Q: How did the growth turn out when `O=C(Nc1ccc(Cl)cc1)c1cc2cc(F)ccc2cc1O` was run?
A: Its growth is 17.7% (inactive).

Q: With `Cn1cc(-c2nonc2-c2cn(C)c3ccc(F)cc23)c2cc(F)ccc21` as the molecule, how does the growth read?
A: The growth was 66.1% (inactive).

Q: How did the growth turn out when `CCN(CC)S(=O)(=O)c1ccc(OC)c(NC(=O)c2[nH]c(C)c3c2CCCCC3=O)c1` was run?
A: Its growth is 36.1% (inactive).

Q: `COc1cccc(-c2nc3sccn3c2-c2ccnc(NCCCNS(=O)(=O)c3cccc(F)c3)c2)c1` was tested. Which growth did it give?
A: The growth was 70% (inactive).

Q: With `COc1cc(/C=C/c2cc(/C=C/c3ccc(O)c(OC)c3)n(-c3c(C)cccc3C)c(=O)n2)ccc1O` as the molecule, how does the growth read?
A: Its growth is -23.5% (active).

Q: With `COc1cccc(-c2nc(SCC(=O)Nc3ccc(C(=O)/C=C/c4ccc(OC)c(OC)c4)cc3)[nH]c(=O)c2C#N)c1` as the molecule, how does the growth read?
A: The growth was 86.2% (inactive).

Q: How did the growth turn out when `Cc1cc(C)c2nc3nc(C)cc(C)c3c(N)c2c1` was run?
A: Its growth is 14.1% (inactive).

Q: With `FC(F)(F)c1ccc(-c2cn3nc(-c4c[nH]c5ccc(Br)cc45)sc3n2)cc1` as the molecule, how does the growth read?
A: Its growth is 101% (inactive).

Q: With `CC(=O)O[C@H]1[C@@H]2OC(=O)C(CSc3ccccc3)[C@@H]2C[C@H]2O[C@]2(C)CC/C=C(\C)CCC[C@@H]1C` (stereo partly drawn) as the molecule, how does the growth read?
A: The growth was 57% (inactive).

Q: Which growth does the source give for `Cc1cc(C)nc(SC2=C(Nc3ccc(O)cc3)C(=O)N(Cc3ccccc3)C2=O)n1` here?
A: The growth was 94.2% [40 µM] (inactive).

Q: With `COC(=O)c1ccc(Cn2cnc3c(N)ncnc32)cc1` as the molecule, how does the growth read?
A: Its growth is 92.1% (inactive).

Q: How did the growth turn out when `CCOc1nc(-c2ccccc2)cc2c(O)c(C(=O)O)[nH]c(=O)c12` was run?
A: The growth was 94.6% (inactive).

Q: With `COc1ccc(Nc2nc(SC)nc(-c3cccc([N+](=O)[O-])c3)c2C#N)cc1` as the molecule, how does the growth read?
A: Its growth is 69% (inactive).

Q: With `CN(C)[C@@H]1C(=O)C(C(=O)NCc2nc3[nH]cnc(=S)c3[nH]2)=C(O)[C@@]2(O)C(=O)C3=C(O)c4c(O)cccc4[C@@](C)(O)[C@H]3C[C@@H]12` as the molecule, how does the growth read?
A: Its growth is 31.8% (inactive).

Q: Which growth does the source give for `CCOC(=O)c1sc2nc(-c3cccc(O)c3)nc(N3CCOCC3)c2c1C` here?
A: Its growth is 51.3% (inactive).

Q: `O=C1/C(=C/c2ccccc2)SC(=S)N1CCc1ccc(O)cc1` was tested. Which growth did it give?
A: The growth was 90.1% (inactive).

Q: With `OCC(O)c1nc2ccc3[nH]ncc3c2c2c1CCCC2` (stereo not drawn) as the molecule, how does the growth read?
A: The growth was -39.1% (active).

Q: With `COc1cc2c(cc1-c1c(C)noc1C)ncc1nc(C3CCC(F)(F)CC3)n([C@H](C)COC(F)F)c12` as the molecule, how does the growth read?
A: The growth was 34% (inactive).

Q: With `O=C1c2c(O)cc(O)cc2-c2c(-c3ccc(O)cc3)oc3cc(O)cc1c23` as the molecule, how does the growth read?
A: The growth was 25.2% (inactive).

Q: With `CCN1CCN(c2nc(NCCNc3ccnc4cc(Cl)ccc34)c3ccccc3n2)CC1` as the molecule, how does the growth read?
A: Its growth is -71.2% (active).

Q: Which growth does the source give for `O=S(=O)(Nc1ccc(Br)c(Cl)c1)c1ccc(-c2cnc(C3CC3)o2)cc1` here?
A: The growth was -19.8% (active).

Q: For `Cc1nn(-c2cc(=O)[nH]c3ccc(Cl)cc23)c(N)c1C#N`, which growth is on record?
A: Its growth is 99.9% (inactive).

Q: Which growth does the source give for `Clc1ccc2c(NCCCCNc3nc(N4CCOCC4)nc4ccccc34)ccnc2c1` here?
A: The growth was -84.5% (active).

Q: Which growth does the source give for `CCOc1nc(-c2ccccc2)cc2c(O)c(C(=O)N/N=C/c3ccc(O)cc3O)[nH]c(=O)c12` here?
A: Its growth is 16% (inactive).

Q: How did the growth turn out when `O=C(O)c1ccc(NC(=O)c2ccc(-c3cccc([N+](=O)[O-])c3)o2)cc1` was run?
A: Its growth is 99.4% (inactive).

Q: Which growth does the source give for `Cc1ccc(NS(=O)(=O)c2ccc(-c3cnc(C4CC4)o3)cc2)cc1C` here?
A: The growth was -13.6% (active).

Q: How did the growth turn out when `O=c1ccccc(-c2ccc(-c3ccco3)cc2)c1O` was run?
A: The growth was -2.44% (active).

Q: Which growth does the source give for `CC(C)CC1C(=O)N2CCC[C@H]2C2(O)O[C@](NC(=O)C3C=C4c5cccc6[nH]c(Br)c(c56)C[C@H]4N(C)C3)(C(C)C)C(=O)N12` (stereo partly drawn) here?
A: The growth was 73.6% (inactive).

Q: Which growth does the source give for `C=CC(=O)Nc1cccc(-c2nc(SC)nc(NCCN3CCOCC3)c2C#N)c1` here?
A: Its growth is 93.3% (inactive).

Q: Which growth does the source give for `CC(C)c1c(C(=O)c2ccccc2)c(-c2ccccc2)c(-c2ccc(F)cc2)n1CC[C@@H](O)C[C@@H](O)CC(=O)O` here?
A: The growth was 80% (inactive).

Q: With `O=S(=O)(Nc1ccc(NS(=O)(=O)c2ccccc2)c(Cl)c1)c1ccccc1` as the molecule, how does the growth read?
A: The growth was 105% (inactive).

Q: Which growth does the source give for `O=C(N=Nc1c(O)[nH]c2ccccc12)c1cc(-c2ccccc2)on1` here?
A: The growth was 97.4% (inactive).

Q: Which growth does the source give for `O=C1NC(=S)NC(=O)C1CC(=O)n1c(-c2ccccc2)nc2ccccc21` here?
A: Its growth is 94.1% (inactive).

Q: With `Cn1c(O)c(N=NC(=O)c2cc(-c3ccccc3)on2)c2ccccc21` as the molecule, how does the growth read?
A: Its growth is 99.9% (inactive).

Q: How did the growth turn out when `CN1CCN(Cc2ccc(NC(=O)c3cncc(C#Cc4cncn5ccnc45)c3)cc2C(F)(F)F)CC1` was run?
A: The growth was 52.4% (inactive).
